Bioassay records deposited in PubChem BioAssay by National Center for Advancing Translational Sciences (NCATS).
HT1080NT lethal: kills 2HG-producing HT-1080-NT fibrosarcoma cells; HT-1080-NT fibrosarcoma viability, CellTiter-Glo ATP luminescence, 48 h; Potency, µM (top dose mostly 46.1 µM), without a hit: top-dose activity, negative = less viability, hits mostly cytotoxic; hit rate 1.6% among 360,000; AID 686970;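 note: NT is the 2HG producing partner of a matched IDH1 knockdown line; potency is the fitted concentration of half-maximal effect; 0% = DMSO-treated cells and -100% = media-only wells without cells; nearly all actives have a fitted effect of over 55% in size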
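750 cells/well, RPMI + 5% FBS; 2 h settle, compound pin-transfer, 48 h at 37 degrees C. CellTiter-Glo 10 min RT, luminescence. Normalized to DMSO and media-only wells.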
IL1B secr inh: inhibitors of inflammasome signaling (IL-1 beta secretion). THP-1 LPS/ATP IL-1B secretion, AlphaLISA, 16 h; active compounds read low. activity change, % at 57.5 µM. hit rate 4.7% among 360,000; in the data active = activity change below about -50%; inconclusive = mostly about -30% to -49%
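Secreted IL-1B measured by AlphaLISA bead assay after 16 h compound exposure of THP-1 cells; compounds (final up to 57.5 uM) added 1 h before LPS (250 ng/mL) and ATP (1.25 mM) stimulation; lower signal means less secretion.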
TDP1 cell noCPT: qHTS for Inhibitors of human tyrosyl-DNA phosphodiesterase 1 (TDP1): qHTS in cells in absence of CPT. DT40 Tdp1-/- hTDP1 cells, no CPT, ATP luminescence, 48 h. hit rate 15% among 420,000. Potency, µM (doses to about 46.2 µM), inactives show at the highest dose activity change, negative = growth inhibition, usual class: inhibitors. AID 686978, 2013; note: potency is the fitted concentration of half-maximal effect; nearly all actives have a fitted effect of over 55% in size
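Luminescent ATP content (CellTiter-Glo) served as the growth readout. Knockout chicken DT40 cells expressing human TDP1 were exposed to compounds without camptothecin for a minimum 48 hr at 37 °C.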
HT1080 IDH1KD tx: kills HT-1080 cells with IDH1 knockdown | HT-1080 IDH1 knockdown viability, ATP luminescence, 48 h | Potency, µM (highest dose often 46.1 µM), for inactives: at the highest dose activity, negative = toxicity, actives largely listed as cytotoxic | hit rate 2% among 360,000 | AID 686971;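 note: potency is the fitted concentration of half-maximal effect; 0% = DMSO wells and -100% = cell-free medium wells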
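Using the IDH1-knockdown HT-1080 line run in the same batch and compound series as the NT line, viability after 48 h at 37 °C was determined by CellTiter-Glo luminescence and expressed as % activity.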
TDP1 cell CPT: growth inhibition of DT40 Tdp1-/-;hTDP1 cells with camptothecin (screen for TDP1 inhibitors). chicken DT40 Tdp1-/-;hTDP1 cells + 20 nM CPT, ATP luminescence, 48 h. Potency, µM (titrated, usually from 46.2 µM), for inactives: at the top dose activity change, negative = growth inhibition, hits mostly inhibitors. hit rate 12% among 420,000; note: potency is the fitted concentration of half-maximal effect; nearly all actives have a fitted effect of over 55% in size
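Chicken DT40 Tdp1-/- cells complemented with human TDP1, 400 cells/well, exposed to compounds plus 20 nM camptothecin for at least 48 h at 37 C; viability read as ATP content by CellTiter-Glo luminescence.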
* hit, by the source's call; [ ] = another dose, or the depositor's remark. Hits are enriched below; roughly 19% of the tested compounds scored in any of these assays. Unless noted, calls come from the whole dose curve; as a rule, active = well fitted curve in the direction sought with a large enough effect; inconclusive = small, poorly fitted or top-dose-only effect, or another doubt; inactive = no such curve, though single readings can be large; an effect the other way counts as inactive or inconclusive. Unless noted, % is set by controls: 0 for no effect and ±100 for the full control effect.

For CCCNc1ncnc2onc(C)c12 the results were HT1080NT lethal -4%, IL1B secr inh 11, TDP1 cell noCPT inconclusive, HT1080 IDH1KD tx -5% and TDP1 cell CPT -21%.
Screening OC(c1ccc(Cl)c(F)c1)c1ncc(-c2cccc(C(F)(F)F)c2)[nH]1 (stereo unspecified) returned HT1080NT lethal inconclusive, IL1B secr inh 0, TDP1 cell noCPT 23µM*, HT1080 IDH1KD tx inconclusive and TDP1 cell CPT inconclusive.
`CCOC(=O)c1nnn(CC(=O)N2N=C(c3cc(C)ccc3C)CC2c2ccc(OC)cc2)c1C(=O)OCC` (stereo unspecified) gave HT1080NT lethal -13%, IL1B secr inh -8, TDP1 cell noCPT 15µM*, HT1080 IDH1KD tx -4% and TDP1 cell CPT 29µM*.
Screening Cc1ccc(/C=N/NC(=O)c2ccccc2OCc2ccc(F)cc2)o1 returned HT1080NT lethal -6%, IL1B secr inh 0, TDP1 cell noCPT 2.9µM*, HT1080 IDH1KD tx -11% and TDP1 cell CPT 5.8µM*.
For CC(CCC(=O)O)C1CC[C@H]2C3CCC4CC(=O)CCC4(C)[C@H]3CC(=O)C12C (stereo partly specified) the results were HT1080NT lethal -1%, IL1B secr inh -13, TDP1 cell noCPT 6%, HT1080 IDH1KD tx 6% and TDP1 cell CPT -2%.
For O=C(C(Cc1ccccc1)n1cccc1)N1CCN(c2ccccc2)CC1 (stereo unspecified) the results were HT1080NT lethal 18%, IL1B secr inh -21, TDP1 cell noCPT 26µM*, HT1080 IDH1KD tx 0% and TDP1 cell CPT 23µM*.
`NCCc1nnc(SCc2c(F)cccc2Cl)o1` gave HT1080NT lethal 3%, IL1B secr inh -16, TDP1 cell noCPT inconclusive, HT1080 IDH1KD tx -5% and TDP1 cell CPT -23%.
`CCN(CC)C(=O)COc1ccc(Br)cc1Cl` gave HT1080NT lethal 12%, IL1B secr inh 31, TDP1 cell noCPT -26%, HT1080 IDH1KD tx 9% and TDP1 cell CPT -6%.
`O=c1c2c3nc4ccccc4nc3n(CCN3CCOCC3)c2ncn1CCN1CCOCC1` gave HT1080NT lethal 14%, IL1B secr inh inconclusive, TDP1 cell noCPT -27%, HT1080 IDH1KD tx 14% and TDP1 cell CPT -21%.
Screening O=C(NCCc1ccccc1)C1=COCCO1 returned HT1080NT lethal 12%, IL1B secr inh 13, TDP1 cell noCPT -1%, HT1080 IDH1KD tx 19% and TDP1 cell CPT -15%.
Screening COc1ccc(NC(=O)CSc2c3c(nc4ccccc24)CCC3)cc1Cl returned TDP1 cell noCPT -73% and TDP1 cell CPT 0.58µM*.
Screening COc1cc2nc(SCC(=O)Nc3ccccc3C)n3nc(CCn4c(C)nc5ccccc54)nc3c2cc1OC returned TDP1 cell noCPT 3.3µM* and TDP1 cell CPT 2.9µM*.
Cc1ccc(-c2nc3ccccc3s2)cc1S(=O)(=O)N1CCCC1 was read as HT1080NT lethal -41%, IL1B secr inh -6, TDP1 cell noCPT inconclusive, HT1080 IDH1KD tx 10µM* and TDP1 cell CPT 13µM*.
For CCN(C)C1CN(Cc2cn(Cc3ccc(C)cc3)nn2)S(=O)(=O)C1 (stereo unspecified) the results were HT1080NT lethal 3%, IL1B secr inh 12, TDP1 cell noCPT -18%, HT1080 IDH1KD tx 8% and TDP1 cell CPT 0%.
c1ccc(CNc2ccnc(-c3ccoc3)n2)cc1 was read as TDP1 cell noCPT -22% and TDP1 cell CPT -1%.
Screening Cc1cc(Cl)ccc1OC(C)C(=O)N1CCCN(C(=O)C(C)Oc2ccc(Cl)cc2C)CC1 (stereo unspecified) returned HT1080NT lethal 18µM*, IL1B secr inh -65*, TDP1 cell noCPT 21µM*, HT1080 IDH1KD tx 21µM* and TDP1 cell CPT 21µM*.
`Cc1nn(-c2ccccc2)c(C)c1C(=O)OCC(=O)c1c(N)n(CC(C)C)c(=O)n(C)c1=O` gave HT1080NT lethal -17%, IL1B secr inh inconclusive, TDP1 cell noCPT 18µM*, HT1080 IDH1KD tx -22% and TDP1 cell CPT 21µM*.
For CCn1c(=N)n(CC(O)COc2cccc(C)c2)c2ccccc21 (stereo unspecified) the results were HT1080NT lethal inconclusive, IL1B secr inh inconclusive, TDP1 cell noCPT 9.2µM*, HT1080 IDH1KD tx inconclusive and TDP1 cell CPT 15µM*.
For Cc1ccc(S(=O)(=O)NNC(=O)NC23CC4CC(CC(C4)C2)C3)cc1 the results were HT1080NT lethal -1%, IL1B secr inh 9, TDP1 cell noCPT inconclusive, HT1080 IDH1KD tx -9% and TDP1 cell CPT -2%.
For CCOC(=O)Cn1cccc1-c1nc(-c2ccc(OC)cc2)c(-c2ccc(OC)cc2)s1 the results were TDP1 cell noCPT 1% and TDP1 cell CPT 5%.
Screening Cc1cc(C)c2c(-n3cccc3)c(C(=O)NCCc3ccc(Cl)cc3)sc2n1 returned TDP1 cell noCPT inconclusive and TDP1 cell CPT -16%.
Screening CCCNC(=O)c1ccc(COc2ccc(CCC)cc2OC)o1 returned HT1080NT lethal -9%, IL1B secr inh inconclusive, TDP1 cell noCPT 15µM*, HT1080 IDH1KD tx -13% and TDP1 cell CPT inconclusive.
Screening CCN(CC)c1ccc(NC(=O)COc2ccccc2C#N)cc1S(=O)(=O)Nc1ccccc1OC returned HT1080NT lethal -17%, IL1B secr inh 28, TDP1 cell noCPT 2.3µM*, HT1080 IDH1KD tx -13% and TDP1 cell CPT 2.6µM*.
For CN(c1ccccc1)S(=O)(=O)c1cccc(NC(=O)COC(=O)C2CCCCC2)c1 the results were HT1080NT lethal 9%, IL1B secr inh -10, TDP1 cell noCPT 39%, HT1080 IDH1KD tx 1% and TDP1 cell CPT -19%.
`COc1ccc(O)c(-c2cc(-c3cccc(Br)c3)n[nH]2)c1` gave HT1080NT lethal inconclusive, IL1B secr inh -6, TDP1 cell noCPT 16µM*, HT1080 IDH1KD tx inconclusive and TDP1 cell CPT inconclusive.
Cc1nc2cccnc2n1C1CCN(C(=O)Nc2ccccc2)CC1 was read as TDP1 cell noCPT 0% and TDP1 cell CPT -22%.
For Cc1cc2nc(-c3ccc(SCC(=O)Nc4ccc(S(=O)(=O)N5CCCC5)cc4)nc3)[nH]c2cc1C the results were HT1080NT lethal inconclusive, IL1B secr inh 50, TDP1 cell noCPT 13µM*, HT1080 IDH1KD tx inconclusive and TDP1 cell CPT -5%.
For O=C(CNC(=O)Cc1ccccc1)NCc1cccs1 the results were HT1080NT lethal 13%, IL1B secr inh 5, TDP1 cell noCPT 0%, HT1080 IDH1KD tx 17% and TDP1 cell CPT -13%.
`C[C@H](CO)N1C[C@H](C)[C@@H](CN(C)C(=O)Nc2ccc3c(c2)OCO3)Oc2ccc(NS(=O)(=O)c3cn(C)cn3)cc2C1=O` gave HT1080NT lethal 14%, IL1B secr inh 29, TDP1 cell noCPT 0%, HT1080 IDH1KD tx 16% and TDP1 cell CPT -2%.
Screening Cc1ccc(NC(=O)CC2S/C(=N/N=C/c3c[nH]c4ccccc34)NC2=O)cc1 (stereo unspecified) returned HT1080NT lethal -2%, IL1B secr inh 12, TDP1 cell noCPT -10%, HT1080 IDH1KD tx -15% and TDP1 cell CPT -2%.
